# Experimental data from PubChem BioAssay AID1159580 (chemical genetic matrix, 2015).
# Screen size: about 5,500 compounds; about 2,000 (36%) were called active. Not shown: some 18% with an inconclusive outcome. The list shows a part of the results. A number with no mark means an inactive call. Rule as the data show it: active = normalized growth mostly below about 0.91 (no sharp cut-off); inconclusive = no clear call, values can overlap the other calls; inactive = mostly above about 0.92.
# Test: chemical genetic growth profiling, strain panel (AID 1159580);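 also: tested at 20 µM; growth read once vehicle control cultures reached saturation at 30 °C; 1 = growth at the plate median or of vehicle wells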
# Settings: growth OD
# [1] = S. cerevisiae deletion strains, locus YAL013W, strain DEP1, stronger effect = lower value
# [2] = S. cerevisiae deletion strains, locus YBR229C, strain ROT2, stronger effect = lower value
# [3] = S. cerevisiae deletion strains, locus YDL101C, strain DUN1, stronger effect = lower value
# [4] = S. cerevisiae deletion strains, locus YDL134C, strain PPH21, stronger effect = lower value
# [5] = S. cerevisiae deletion strains, locus YDR150W, strain NUM1, stronger effect = lower value
# [6] = S. cerevisiae deletion strains, locus YEL061C, strain CIN8, stronger effect = lower value
# [7] = S. cerevisiae deletion strains, locus YGR078C, strain PAC10, stronger effect = lower value
# [8] = S. cerevisiae deletion strains, locus YHR030C, strain SLT2, stronger effect = lower value
# [9] = S. cerevisiae deletion strains, locus YHR087W, strain rtc3, stronger effect = lower value
# [10] = S. cerevisiae deletion strains, locus YJL187C, strain SWE1, stronger effect = lower value
# [11] = S. cerevisiae deletion strains, locus YJR043C, strain POL32, stronger effect = lower value
# [12] = S. cerevisiae deletion strains, locus YJR075W, strain HOC1, stronger effect = lower value
# [13] = S. cerevisiae deletion strains, locus YKL190W, strain CNB1, stronger effect = lower value
# [14] = S. cerevisiae deletion strains, locus YLR039C, strain RIC1, stronger effect = lower value
# [15] = S. cerevisiae deletion strains, locus YLR058C, strain SHM2 (second series), stronger effect = lower value
# [16] = S. cerevisiae deletion strains, locus YLR085C, strain ARP6, stronger effect = lower value
# [17] = S. cerevisiae deletion strains, locus YLR262C, strain YPT6, stronger effect = lower value
# [18] = S. cerevisiae deletion strains, locus YML094W, strain GIM5, stronger effect = lower value
# [19] = S. cerevisiae deletion strains, locus YMR219W, strain ESC1, stronger effect = lower value
# [20] = S. cerevisiae deletion strains, locus YNL153C, strain GIM3, stronger effect = lower value
# [21] = S. cerevisiae deletion strains, locus YNL298W, strain CLA4 (second series), stronger effect = lower value
# [22] = S. cerevisiae deletion strains, locus YNL322C, strain KRE1, stronger effect = lower value
# [23] = S. cerevisiae deletion strains, locus YNR030W, strain Alg12, stronger effect = lower value
# [24] = S. cerevisiae deletion strains, locus YPL055C, strain LGE1, stronger effect = lower value
# [25] = S. cerevisiae deletion strains, locus YPL241C, strain CIN2, stronger effect = lower value
# [26] = S. cerevisiae deletion strains, locus YPR135W, strain CTF4, stronger effect = lower value
# [27] = S. cerevisiae strains, strain wild type, stronger effect = lower value
# [28] = S. cerevisiae deletion strains, locus YGR229C, strain SMI1, stronger effect = lower value
# [29] = S. cerevisiae deletion strains, locus YMR263W, strain SAP30, stronger effect = lower value
# [30] = S. cerevisiae deletion strains, locus YOL006C, strain TOP1, stronger effect = lower value
# [31] = S. cerevisiae deletion strains, locus YCL061C, strain MRC1, stronger effect = lower value
structure (smiles),measurement,setting,value
CCOC(=O)c1sc(-c2ccc(C)cc2)nc1O,normalized growth,[1],0.182 (active)
same,normalized growth,[2],0.136 (active)
same,normalized growth,[3],0.267 (active)
same,normalized growth,[4],0.716 (active)
same,normalized growth,[5],0.195 (active)
same,normalized growth,[6],0.583 (active)
same,normalized growth,[7],0.122 (active)
same,normalized growth,[8],0.0748 (active)
same,normalized growth,[9],0.135 (active)
same,normalized growth,[10],0.107 (active)
same,normalized growth,[11],0.337 (active)
same,normalized growth,[12],0.174 (active)
same,normalized growth,[13],0.46 (active)
same,normalized growth,[14],0.409 (active)
same,normalized growth,[15],0.129 (active)
same,normalized growth,[16],0.228 (active)
same,normalized growth,[17],0.464 (active)
same,normalized growth,[18],0.345 (active)
same,normalized growth,[19],0.218 (active)
same,normalized growth,[20],0.301 (active)
same,normalized growth,[21],0.118 (active)
same,normalized growth,[22],0.313 (active)
same,normalized growth,[23],0.438 (active)
same,normalized growth,[24],0.659 (active)
same,normalized growth,[25],0.463 (active)
same,normalized growth,[26],0.368 (active)
same,normalized growth,[27],0.518 (active)
CCOC(=O)c1nc(-c2ccccc2)sc1C(=O)OCC,normalized growth,[1],1
same,normalized growth,[2],0.955
same,normalized growth,[3],0.999
same,normalized growth,[4],0.947
same,normalized growth,[5],1
same,normalized growth,[6],0.958
same,normalized growth,[7],0.973
same,normalized growth,[28],0.958
same,normalized growth,[8],0.735
same,normalized growth,[9],0.958
same,normalized growth,[10],0.947
same,normalized growth,[11],0.973
same,normalized growth,[12],0.907
same,normalized growth,[13],0.961
same,normalized growth,[14],0.716 (active)
same,normalized growth,[15],0.968
same,normalized growth,[16],0.833
same,normalized growth,[17],0.814 (active)
same,normalized growth,[18],0.921
same,normalized growth,[19],0.963
same,normalized growth,[29],0.977
same,normalized growth,[20],0.995
same,normalized growth,[21],0.766 (active)
same,normalized growth,[22],0.981
same,normalized growth,[23],0.912
same,normalized growth,[30],0.718 (active)
same,normalized growth,[24],0.979
same,normalized growth,[25],0.921
same,normalized growth,[26],0.741
CCOC(=O)c1ccc2[nH]c(-c3ccccc3)cc(=O)c2c1,normalized growth,[1],1.02
same,normalized growth,[2],1
same,normalized growth,[31],1.01
same,normalized growth,[3],1.01
same,normalized growth,[4],1.01
same,normalized growth,[5],1.02
same,normalized growth,[6],1.01
same,normalized growth,[7],1.01
same,normalized growth,[8],1.02
same,normalized growth,[9],1
same,normalized growth,[10],1.01
same,normalized growth,[11],1.01
same,normalized growth,[12],0.994
same,normalized growth,[13],1.01
same,normalized growth,[14],1.04
same,normalized growth,[15],1.01
same,normalized growth,[16],1.03
same,normalized growth,[17],1.03
same,normalized growth,[18],0.997
same,normalized growth,[19],1.01
same,normalized growth,[29],0.997
same,normalized growth,[20],1.01
same,normalized growth,[21],1.04
same,normalized growth,[22],1
same,normalized growth,[23],1.04
same,normalized growth,[30],1.04
same,normalized growth,[24],1.11
same,normalized growth,[25],1.03
same,normalized growth,[26],1.09
same,normalized growth,[27],1.03
CN=c1nc(-c2ccccc2)n(-c2ccccc2)s1,normalized growth,[1],0.969
same,normalized growth,"S. cerevisiae deletion strains, locus YAL040C, strain CLN3, stronger effect = lower value",0.983
same,normalized growth,"S. cerevisiae deletion strains, locus YCL061C, strain MRC1 (second series), stronger effect = lower value",0.984
same,normalized growth,[5],0.973
same,normalized growth,"S. cerevisiae deletion strains, locus YDR363W, strain ESC2, stronger effect = lower value",0.983
same,normalized growth,"S. cerevisiae deletion strains, locus YER002W, strain NOP16, stronger effect = lower value",0.982
same,normalized growth,[28],0.905
same,normalized growth,"S. cerevisiae deletion strains, locus YMR307W, strain GAS1, stronger effect = lower value",0.947
same,normalized growth,[20],0.905
same,normalized growth,"S. cerevisiae deletion strains, locus YNL175C, strain NOP13, stronger effect = lower value",0.978
same,normalized growth,"S. cerevisiae deletion strains, locus YNL197C, strain WHI3, stronger effect = lower value",0.99
same,normalized growth,"S. cerevisiae deletion strains, locus YNL224C, strain SQS1, stronger effect = lower value",0.987
same,normalized growth,[22],0.978
same,normalized growth,"S. cerevisiae deletion strains, locus YOR083W, strain WHI5 (second series), stronger effect = lower value",0.961
same,normalized growth,[25],0.982
O=C1CC(CSc2ccc(Cl)cc2)=NN1,normalized growth,[1],0.957
same,normalized growth,[2],0.911 (active)
same,normalized growth,[31],0.95
same,normalized growth,[3],1.02
same,normalized growth,[5],0.968
same,normalized growth,[6],0.832 (active)
same,normalized growth,[7],0.963
same,normalized growth,[8],0.752
same,normalized growth,[9],0.837 (active)
same,normalized growth,[10],0.908 (active)
same,normalized growth,[11],0.982
same,normalized growth,[12],0.936
same,normalized growth,[14],1.02
same,normalized growth,[15],0.949
same,normalized growth,[16],0.659 (active)
same,normalized growth,[17],0.987
same,normalized growth,[18],0.857 (active)
same,normalized growth,[19],0.918 (active)
same,normalized growth,[29],0.978
same,normalized growth,[20],0.965
same,normalized growth,[21],0.789 (active)
same,normalized growth,[22],0.938 (active)
same,normalized growth,[23],0.844 (active)
same,normalized growth,[24],0.89
same,normalized growth,[25],0.83 (active)
same,normalized growth,[26],0.639 (active)
